For 40 sequences, binding signal results are on record in paper PMC5700166.

One assay concerns the target T1, GST-Aq-NF-kB (Amphimedon queenslandica, UniProt A9Y5G7 2-389).
T1 sequence: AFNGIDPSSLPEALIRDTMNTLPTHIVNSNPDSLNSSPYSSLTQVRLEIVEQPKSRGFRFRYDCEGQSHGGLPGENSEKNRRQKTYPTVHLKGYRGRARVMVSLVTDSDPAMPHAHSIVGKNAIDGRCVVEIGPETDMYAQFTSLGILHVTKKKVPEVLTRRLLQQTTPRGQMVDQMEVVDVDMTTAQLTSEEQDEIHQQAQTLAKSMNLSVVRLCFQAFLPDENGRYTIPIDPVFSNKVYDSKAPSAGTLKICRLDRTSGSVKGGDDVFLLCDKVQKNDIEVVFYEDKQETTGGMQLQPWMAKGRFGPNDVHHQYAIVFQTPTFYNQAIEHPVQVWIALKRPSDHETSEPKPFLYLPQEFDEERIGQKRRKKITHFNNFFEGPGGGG
The assay is described as follows: protein-binding microarray (PBM); PBM: ~300 nM protein, 6 mM HEPES pH 7.8, 80 mM KCl, 0.5 mM EDTA, 0.5 mM EGTA, 6% glycerol, 35 ng/ul poly-dIdC, 1% milk, 1 h, room temperature; Ap Aiptasia and Nv Nematostella (sea anemones) / Co Capsaspora / Aq Amphimedon (sponge) / Dm Drosophila / Hu human; RHD is the Rel homology domain; high values mean tight binding. The conditions noted are these: dsDNA, one strand shown.
Regarding “CCGATTAACATCACAGTCCCCCCTGATGTTAATCGGGTCTTGATTCGCTTGACGCTGCTG”, the binding signal worked out at 4.63 z-score. Regarding “CCGATTAACATCAAAAAGCCCCCTGATGTTAATCGGGTCTTGATTCGCTTGACGCTGCTG”, the binding signal came out at 8.57 z-score. Take “CCGATTAACATCAGAAATATCCCTGATGTTAATCGGGTCTTGATTCGCTTGACGCTGCTG”: the binding signal was 4.26 z-score.

A further assay deals with GST-Hu-p50 (Homo sapiens, UniProt P19838 7-356). Described as above. The conditions noted are these: dsDNA, one strand shown.
Sequence of GST-Hu-p50 (P19838 7-356): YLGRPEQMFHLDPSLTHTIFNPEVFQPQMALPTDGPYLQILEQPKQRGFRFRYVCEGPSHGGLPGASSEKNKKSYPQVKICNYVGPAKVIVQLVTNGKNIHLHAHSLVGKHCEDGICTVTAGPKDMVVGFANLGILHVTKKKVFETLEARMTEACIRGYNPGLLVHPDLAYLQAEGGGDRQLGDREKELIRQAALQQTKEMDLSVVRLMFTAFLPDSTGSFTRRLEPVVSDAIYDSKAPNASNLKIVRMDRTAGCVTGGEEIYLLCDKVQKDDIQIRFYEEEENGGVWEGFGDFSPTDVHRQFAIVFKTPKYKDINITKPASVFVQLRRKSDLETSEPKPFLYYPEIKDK
For “CCGATTAACATCAGGGGAACGCATGATGTTAATCGGGTCTTGATTCGCTTGACGCTGCTG”, the binding signal stood at 4.2 z-score. “CCGATTAACATCAGGGGGCTATATGATGTTAATCGGGTCTTGATTCGCTTGACGCTGCTG” yielded a binding signal of 3.35 z-score. In turn, “CCGATTAACATCAAATTTCCCAGTGATGTTAATCGGGTCTTGATTCGCTTGACGCTGCTG” gave a binding signal of 3.07 z-score. Same read-out and setting: then “CCGATTAACATCAAAAAATCCCATGATGTTAATCGGGTCTTGATTCGCTTGACGCTGCTG”, with 4.75 z-score; and “CCGATTAACATCAAAAATCCCAATGATGTTAATCGGGTCTTGATTCGCTTGACGCTGCTG”, with 3.32 z-score; and “CCGATTAACATCAAAAAAACCCCTGATGTTAATCGGGTCTTGATTCGCTTGACGCTGCTG”, with 7.76 z-score. Still for that read-out and setting: as for “CCGATTAACATCAGGGAATTTACTGATGTTAATCGGGTCTTGATTCGCTTGACGCTGCTG”, the figure is 5.14 z-score; as for “CCGATTAACATCAAGGGGGTACTTGATGTTAATCGGGTCTTGATTCGCTTGACGCTGCTG”, 4.47 z-score; as for “CCGATTAACATCAGGGGAGGGAATGATGTTAATCGGGTCTTGATTCGCTTGACGCTGCTG”, 3.3 z-score. In turn, “CCGATTAACATCAGGGGATACACTGATGTTAATCGGGTCTTGATTCGCTTGACGCTGCTG” returned a binding signal of 3.83 z-score. For “CCGATTAACATCAAGGGGGGGTGTGATGTTAATCGGGTCTTGATTCGCTTGACGCTGCTG”, the binding signal was 4.28 z-score. With “CCGATTAACATCAGGTTTCCCCATGATGTTAATCGGGTCTTGATTCGCTTGACGCTGCTG”, the binding signal was determined as 5.34 z-score. On the same count and under the same terms, then “CCGATTAACATCAAAAATACCCCTGATGTTAATCGGGTCTTGATTCGCTTGACGCTGCTG”, with 6.44 z-score; and “CCGATTAACATCAGGGGGGACGATGATGTTAATCGGGTCTTGATTCGCTTGACGCTGCTG”, with 3.85 z-score.

Consider “CCGATTAACATCAGGGGAACCACTGATGTTAATCGGGTCTTGATTCGCTTGACGCTGCTG”, for which the binding signal was 5.33 z-score. Sequence “CCGATTAACATCAAAAAACCCCTTGATGTTAATCGGGTCTTGATTCGCTTGACGCTGCTG” returned a binding signal of 7.64 z-score. For “CCGATTAACATCAGGGTATTTTATGATGTTAATCGGGTCTTGATTCGCTTGACGCTGCTG”, the binding signal was determined as 5.87 z-score. Still for that read-out and setting: as for “CCGATTAACATCAAGAACTTCCCTGATGTTAATCGGGTCTTGATTCGCTTGACGCTGCTG”, the figure is 2.19 z-score; as for “CCGATTAACATCACGGGGAATTCTGATGTTAATCGGGTCTTGATTCGCTTGACGCTGCTG”, 6.54 z-score. Still for that read-out and setting: as for “CCGATTAACATCAGGGGATTTAATGATGTTAATCGGGTCTTGATTCGCTTGACGCTGCTG”, the figure is 6.98 z-score. With “CCGATTAACATCAGGGGAATTAATGATGTTAATCGGGTCTTGATTCGCTTGACGCTGCTG”, the binding signal amounted to 6.52 z-score.

“CCGATTAACATCAAATGTCCCCCTGATGTTAATCGGGTCTTGATTCGCTTGACGCTGCTG” registered a binding signal of 4.71 z-score. “CCGATTAACATCAGGAATTCCCCTGATGTTAATCGGGTCTTGATTCGCTTGACGCTGCTG” showed a binding signal of 7.74 z-score.

Take “CCGATTAACATCAAAAACTCCCCTGATGTTAATCGGGTCTTGATTCGCTTGACGCTGCTG”: the binding signal was 6.46 z-score.

As for “CCGATTAACATCACACATCCCCCTGATGTTAATCGGGTCTTGATTCGCTTGACGCTGCTG”, the binding signal was determined as 4.48 z-score. Same read-out and setting: then “CCGATTAACATCAAGACTTCCCCTGATGTTAATCGGGTCTTGATTCGCTTGACGCTGCTG”, with 5.95 z-score. Same read-out and setting: then “CCGATTAACATCAGGGGGGTGAATGATGTTAATCGGGTCTTGATTCGCTTGACGCTGCTG”, with 4.12 z-score; and “CCGATTAACATCAGGGGGGTAAATGATGTTAATCGGGTCTTGATTCGCTTGACGCTGCTG”, with 4.35 z-score; and “CCGATTAACATCATAAATTCCCATGATGTTAATCGGGTCTTGATTCGCTTGACGCTGCTG”, with 4.37 z-score. For the sequence “CCGATTAACATCAAATCCCCCCGTGATGTTAATCGGGTCTTGATTCGCTTGACGCTGCTG”, the binding signal came to 6.44 z-score. The same measure, in the same setting: then “CCGATTAACATCAAATTCCCATGTGATGTTAATCGGGTCTTGATTCGCTTGACGCTGCTG”, with 3.09 z-score; and “CCGATTAACATCAGGGGGCGGGATGATGTTAATCGGGTCTTGATTCGCTTGACGCTGCTG”, with 4.21 z-score; and “CCGATTAACATCAGGAAATTCCCTGATGTTAATCGGGTCTTGATTCGCTTGACGCTGCTG”, with 6.16 z-score.

“CCGATTAACATCAGGGGGTGGTATGATGTTAATCGGGTCTTGATTCGCTTGACGCTGCTG” showed a binding signal of 3.67 z-score. Still for that read-out and setting: as for “CCGATTAACATCAAAAATTACCCTGATGTTAATCGGGTCTTGATTCGCTTGACGCTGCTG”, the figure is 5.22 z-score; as for “CCGATTAACATCACGGGGGATTCTGATGTTAATCGGGTCTTGATTCGCTTGACGCTGCTG”, 7.01 z-score. Same read-out and setting: then “CCGATTAACATCAAAGGACCCCCTGATGTTAATCGGGTCTTGATTCGCTTGACGCTGCTG”, with 3.2 z-score; and “CCGATTAACATCACAGTCCCCCCTGATGTTAATCGGGTCTTGATTCGCTTGACGCTGCTG”, with 4.33 z-score. The same measure, in the same setting: as for “CCGATTAACATCAAAAAGCCCCCTGATGTTAATCGGGTCTTGATTCGCTTGACGCTGCTG”, the figure is 7.23 z-score; as for “CCGATTAACATCAGAAATATCCCTGATGTTAATCGGGTCTTGATTCGCTTGACGCTGCTG”, 3.17 z-score.
